Source: PubChem BioAssay (NCI)
Values joined by “and” are separate entries in the source; they are usually repeats but may differ in a detail not shown here. Equal entries are not always repeated. Compounds without any hit were thinned out: in the full panel of roughly 83,000, 20% have a hit.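 Note: values are percent growth. 100 is the growth of untreated cells, values between 100 and 0 indicate rising inhibition; between -100 and 0 indicates cell death.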 Active and inactive are the calls of the source. The calls were made as follows: active = growth percent below 10; inactive = the rest.

What follows are compounds tested on ACHN renal (assay: NCI-60 one-dose screen, 48 h (100 = growth as untreated, 0 = no growth, -100 = all killed)). Settings: 10 µM unless noted.

Compound	growth
O=[N+]([O-])c1ccccc1/C=N\Nc1ccccc1	61.4% (inactive) and 64.2% (inactive)
CCN(CC)CCNc1cc(-c2cccc(OC(F)(F)F)c2)nc2ccc(N3CCCC3)cc12	24.4% (inactive) and 12.9% (inactive) and 27.7% (inactive)
CC(=O)Nc1cc(S(=O)(=O)O)cc2cc(S(=O)(=O)O)c(N=Nc3ccccc3)c(O)c12	106% (inactive) and 108% (inactive)
CC(C)CNC(=O)c1ccccc1C(=O)NC1(C(=O)NCC(C)C)CCCC1	102% (inactive) and 104% (inactive)
COc1cc2nc(N3CCN(C(=O)C4COc5ccccc5O4)CC3)nc(N)c2cc1OC (centres undefined)	121% (inactive) and 92.4% (inactive) and 98.8% (inactive)
O=C(Cc1cccc2ccccc12)N/N=C/c1ccc2c(c1)CCC2	83.4% (inactive)
CC1=C(/C=C/C(C)=C/C=C/C(C)=C/C(=O)O)C(C)(C)CCC1	94.9% (inactive) and 98.9% (inactive) and 94.8% (inactive)
O=C(Nc1ccc(Br)cc1)c1cc(Br)ccc1O	9.36% (active) and -2.71% (active)
Cc1cc(-c2ccc(NS(=O)(=O)c3ccccc3)c(C)c2)ccc1NS(=O)(=O)c1ccccc1	81.2% (inactive) and 96.7% (inactive)
O=C(CCl)c1ccc2c(c1)Nc1ccccc1S2	104% (inactive) and 92.4% (inactive)
CC1CCCc2sc3nc(NNC(=O)c4cnccn4)n(-c4ccccc4)c(=O)c3c21 (centres undefined)	8.58% (active) and 19.9% (inactive)
Cc1cc(O)c(C(C)C)cc1N	93.3% (inactive) and 100% (inactive)
COc1ccc2cc3[n+](cc2c1OC)CCc1cc2c(cc1-3)OCO2	91.2% (inactive)
COc1c(/C(C)=N/N=c2sc(C(C)=O)nn2-c2ccc(Cl)cc2)c(Oc2ccccc2)c(OC)c2occc12	109% (inactive) and 101% (inactive)
OC(COc1cccc2ccccc12)CN1CCN(c2ccc(Cl)cc2)CC1 (centres undefined)	68.6% (inactive) and 102% (inactive)
CNc1ccc2nc3ccc(=[N+](C)C)cc-3sc2c1	14.6% (inactive) and -27.6% (active)
CC1=NN(c2ccccc2)C(=O)C1C(=O)c1ccccc1 (centres undefined)	99.4% (inactive)

Compound	growth
OCCN1CCN(CCO)CC1	99.1% (inactive) and 98% (inactive) and 104% (inactive)
CC1=CCC2CC1C2(C)C (centres undefined)	102% (inactive) and 96.1% (inactive)
COc1cc(/C=N/Nc2nc3c([nH]2)c(=O)n(C)c(=O)n3C)ccc1O	109% (inactive)
S=C(S)N1CCCC1	125% (inactive) and 110% (inactive)
CC(=O)Oc1cc(C(=O)O)cc(OC(C)=O)c1OC(C)=O	112% (inactive) and 98.3% (inactive)
CCN(CC)C(=O)c1cccnc1	107% (inactive)
O=C(Nc1cccc(Cl)c1)c1cc2ccccc2cc1O	12.8% (inactive) and 12.2% (inactive)
Cn1c(SSc2ccc(-c3cccnc3)n2C)ccc1-c1cccnc1	119% (inactive) and 108% (inactive)
CN1CCN(CCC=C2c3ccccc3Sc3ccc(S(=O)(=O)N(C)C)cc32)CC1	65.8% (inactive) and 73.1% (inactive)
Oc1c(Cl)cc(Cl)cc1Sc1cc(Cl)cc(Cl)c1O	15.2% (inactive) and 105% (inactive)
Cn1c(=O)n(-c2ccc(C(C)(C)C#N)cc2)c2c3cc(-c4cnc5ccccc5c4)ccc3ncc21	5.22% (active) and 9.17% (active)
O=C(N/N=C/c1ccccc1)N/N=C/c1ccccc1	109% (inactive) and 111% (inactive)
COc1ccc(-c2cn[nH]c2-c2cc(OC)c(OC)c(OC)c2)cc1N	30.7% (inactive) and 29.4% (inactive)
C1CCCCNCCC1	117% (inactive)
COc1ccccc1C(C)=O	105% (inactive) and 102% (inactive)
NS(=O)(=O)c1cc2c(cc1Cl)NC(C(Cl)Cl)NS2(=O)=O (centres undefined)	96.7% (inactive) and 92.4% (inactive)
O=C(Oc1cccc(OC(=O)c2ccccc2)c1)c1ccccc1	103% (inactive) and 99.7% (inactive)
